Sampled rows, rich in hits. Any-hit rate of the full collection: about 17%.
DT40 TDP1 no CPT: qHTS for Inhibitors of human tyrosyl-DNA phosphodiesterase 1 (TDP1): qHTS in cells in absence of CPT; DT40 Tdp1-/- hTDP1 cells, no CPT, ATP luminescence, 48 h; Potency, µM (titrated, usually from 46.2 µM), for the others: at the top dose activity change, negative = growth inhibition, usual class: inhibitors; 420,000 tested, 15% active; also: % is scaled to controls: 0 for no effect and ±100 for the full control effect; nearly all actives have a fitted effect of over 55% in size
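Readout: luminescence from CellTiter-Glo after 30 min in the dark at RT. Cells: DT40 Tdp1-/- with stable hTDP1, 400/well. Exposure: compounds alone, ≥48 hr, 37 °C.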
ATXN2 expr inh: Primary qHTS for Inhibitors of ATXN expression; HEK-293 ATXN2-luciferase reporter, luminescence, 24 h; Potency, µM (doses to about 57 µM), without a hit: at the highest dose activity change, negative = inhibition, most hits filed as inhibitors; 360,000 tested, 0.72% active; also: % is scaled to controls: 0 for no effect and ±100 for the full control effect; nearly all actives have a fitted effect of over 55% in size
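qHTS (up to 57 uM final) was run with 24 h compound exposure of reporter cells at 37 °C. Each well was multiplexed: SteadyGlo luminescence measured ATXN2-luciferase expression after a fluorogenic Gly-Phe-AFC viability readout (25 uM final).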
S2 tox: Viability Counterscreen for Primary qHTS for Inhibitors of ATXN expression | S2 cells (HEK-293 line with an ATXN2-luciferase reporter) viability, CellTiter-Fluor protease fluorescence, 24 h | Potency, µM (titrated, usually from 56.7 µM), actives largely listed as cytotoxic | 400,000 tested, 0.49% active | AID 651635, 2014; also: nearly all actives have a fitted effect of over 40% in size
TGFb SMAD3 inh: qHTS for Inhibitors of TGF-b | AID 588855, 2011 | HepG2 CAGA-GFP TGF-b/SMAD3 reporter, GFP fluorescence, 18 h; TGF-beta stimulated, 500 pg/mL final | 410,000 tested, 1.2% active | Potency, µM (doses to about 46.1 µM), for the others: at the top dose activity, negative = inhibition, usual class: inhibitors; also: % is scaled to controls: 0 for no effect and ±100 for the full control effect; nearly all actives have a fitted effect of over 65% in size
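Cell-based qHTS in HEPG2 carrying a CAGA-GFP Smad reporter; compounds added before 500 pg/mL final TGF-beta, 18 h incubation at 37 degrees C, GFP fluorescence quantified per cell by imaging cytometry.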
DT40 TDP1 CPT: qHTS for Inhibitors of human tyrosyl-DNA phosphodiesterase 1 (TDP1): qHTS in cells in presence of CPT | chicken DT40 Tdp1-/-;hTDP1 cells + 20 nM CPT, ATP luminescence, 48 h | Potency, µM (top dose mostly 46.2 µM), for the others: top-dose activity change, negative = growth inhibition, usual class: inhibitors | 420,000 tested, 12% active | AID 686979, 2013; also: % is scaled to controls: 0 for no effect and ±100 for the full control effect; nearly all actives have a fitted effect of over 55% in size
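Chicken DT40 Tdp1-/- cells stably complemented with human TDP1 were seeded at 400 cells/well in medium containing 20 nM camptothecin, exposed to pin-transferred compounds, and grown at 37 °C for at least 48 hr. Viability was read as ATP luminescence.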
HepG2 tox: qHTS for Inhibitors of TGF-b: Cytotox Counterscreen | HepG2 CAGA-GFP viability, ATP luminescence, 18 h | Potency, µM (titrated, usually from 46.1 µM), inactives show at the highest dose activity change, negative = cytotoxicity, actives largely listed as cytotoxic | 410,000 tested, 0.76% active | AID 588856, 2011
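CellTiter-Glo luminescence gave cytotoxicity after 18 hours at 37 degrees C. The cells were HepG2 CAGA-GFP in 1% FBS DMEM, stimulated with 500 pg/mL TGF-beta after compound addition. %Activity was normalised to no-cell wells (complete cell-killing) and DMSO (no toxicity), and curves were fitted and classified.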
Active calls of the source: *; [ ] = another dose, or the depositor's remark. Calls follow the shape of the dose curve; as a rule, active = well fitted curve in the direction sought with a large enough effect; inconclusive = small, poorly fitted or top-dose-only effect, or another doubt; inactive = no such curve, though single readings can be large; an effect the other way counts as inactive or inconclusive. Potency is read from the fitted curve at half-maximal effect.

`COc1ccc2c(Sc3ccccc3)c(C(=O)NCCc3ccc(Cl)cc3)[nH]c2c1` gave DT40 TDP1 no CPT inconclusive, ATXN2 expr inh 3%, S2 tox inactive, TGFb SMAD3 inh -9%, DT40 TDP1 CPT inconclusive and HepG2 tox -1%.
`COc1ccc(N2CCN(CCC(=O)c3ccc4ccccc4c3)CC2)cc1` gave DT40 TDP1 no CPT 15µM*, ATXN2 expr inh -8%, S2 tox inactive, TGFb SMAD3 inh 11µM*, DT40 TDP1 CPT 18µM* and HepG2 tox -114%.
For Cc1ccc(NC(=O)c2cccc3cccnc23)cc1 the results were DT40 TDP1 no CPT 18µM*, ATXN2 expr inh 90%, S2 tox inactive, TGFb SMAD3 inh -8%, DT40 TDP1 CPT inconclusive and HepG2 tox -15%.
Screening Cc1cc(C)n2nc(C(=O)OCC(=O)N(C)C3CCCCC3)nc2n1 returned DT40 TDP1 no CPT 8%, ATXN2 expr inh 1%, S2 tox inactive, TGFb SMAD3 inh 13%, DT40 TDP1 CPT 15% and HepG2 tox 3%.
`CC1(C(=O)NCc2ccccc2Br)CCN1C(=O)CCc1ccc(Cl)cc1Cl` (stereo not given) gave DT40 TDP1 no CPT -65%, ATXN2 expr inh inconclusive, S2 tox inconclusive, TGFb SMAD3 inh inconclusive, DT40 TDP1 CPT inconclusive and HepG2 tox -16%.
Screening O=C(O)CSc1nc2c(c(C(F)(F)F)n1)CCCC2 returned DT40 TDP1 no CPT 12%, ATXN2 expr inh 5%, S2 tox inactive, TGFb SMAD3 inh inconclusive, DT40 TDP1 CPT 5% and HepG2 tox -4%.
Screening Fc1ccc(Nc2nc3nonc3nc2Nc2cccc(C(F)(F)F)c2)cc1 returned DT40 TDP1 no CPT 0.16µM*, TGFb SMAD3 inh 0.71µM*, DT40 TDP1 CPT 0.33µM* and HepG2 tox -109%.
`COC(=O)C1=C(C)N(c2ccc(Cl)c(Cl)c2)C(=O)C1` gave DT40 TDP1 no CPT 5.2µM*, ATXN2 expr inh inconclusive, S2 tox inactive, TGFb SMAD3 inh inconclusive, DT40 TDP1 CPT 5.2µM* and HepG2 tox -11%.
For CC(C)c1ccc(C2N3CC4([N+](=O)[O-])CN2CC([N+](=O)[O-])(C3)C4(C)C)cc1 (stereo not given) the results were DT40 TDP1 no CPT inconclusive, S2 tox inconclusive, TGFb SMAD3 inh 3%, DT40 TDP1 CPT 8.2µM* and HepG2 tox 3%.
`COc1ccc(COC(=O)C2=C(C)NC(=O)CC2c2cccc(Cl)c2Cl)cc1` (stereo not given) gave DT40 TDP1 no CPT -6%, ATXN2 expr inh 6%, S2 tox inactive, TGFb SMAD3 inh inconclusive, DT40 TDP1 CPT -16% and HepG2 tox 5%.
For O=C(NCCc1ccc(Cl)cc1)c1cc(-c2ccccn2)nc2ccccc12 the results were DT40 TDP1 no CPT inconclusive, ATXN2 expr inh -35%, S2 tox inconclusive, TGFb SMAD3 inh inconclusive, DT40 TDP1 CPT inconclusive and HepG2 tox -26%.
Screening CC(C(=O)Nc1ccccc1C(F)(F)F)n1nnc2sc3c(c2c1=O)CCCC3 (stereo not given) returned DT40 TDP1 no CPT inconclusive, ATXN2 expr inh -7%, S2 tox inactive, TGFb SMAD3 inh -30%, DT40 TDP1 CPT inconclusive and HepG2 tox -15%.
Screening CC(=O)C1=C(c2ccc(Cl)c(Cl)c2)N(C(C)=O)n2c(nnc2-c2ccccc2)S1 returned DT40 TDP1 no CPT inconclusive, TGFb SMAD3 inh inconclusive, DT40 TDP1 CPT inconclusive and HepG2 tox 6%.
Cc1ccc(-c2cn3c(n2)sc2cc(C(=O)NCCC4=CCCCC4)ccc23)cc1 was read as DT40 TDP1 no CPT -27%, TGFb SMAD3 inh inconclusive, DT40 TDP1 CPT -9% and HepG2 tox -15%.
